Sampled rows, rich in hits. Any-hit rate of the full collection: about 2.9%.
TRPM1 prom inh: inhibitors of MITF-dependent TRPM1 promoter reporter, primary screen, cell-based, SK-MEL-5, single point, luciferase; SK-MEL-5 TRPM1 promoter luciferase, 24 h; inhibition, % at 12.5 µM; 330,000 tested, 0.83% active; AID 488899, 2010;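 active = mean inhibition across replicates of 60% or more, whatever share of single replicates reaches that level; inconclusive = some that reach 60%, reason not given; inactive = mean inhibition across replicates below 60%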
NSD2 inh: NSD2 histone methyltransferase inhibitors, primary screen, biochemical, AlphaScreen, single concentration, set 2; 310,000 tested, 0.54% active; Histone-lysine N-methyltransferase NSD2 (Homo sapiens), O96028; inhibition, % at 12.5 µM; AID 743445, 2014; NSD2 peptide methylation, 120 min; in the data active = inhibition above about 50%
Wnt bcat act: Wnt/beta-catenin pathway activators, primary screen, cell-based, plate reader, single point | 300,000 tested, 1.2% active | activation, % at 9.35 µM | Wnt/beta-catenin reporter cell assay, activator | AID 743398, 2014; in the data active = activation above about 30%, passing the limit was not always enough; inconclusive = no clear call, values can overlap the other calls;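 note: 0% = neutral control wells and 100% = positive control wells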
PfHsp90 set2: growth inhibition of PfHsp90-expressing yeast, primary screen, antimalarial PfHsp90 inhibitor project, S. cerevisiae, BacTiter-Glo luminescence, single point, set 2; BacTiter-Glo ATP, 48 h; yeast lacking PDR1 and PDR3 efflux regulators; inhibition, % at 9.4 µM; 310,000 tested, 0.32% active; AID 504621, 2011;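 active = every replicate shows inhibition above about 80%, whatever the replicate mean, limit read from the data; inconclusive = mean inhibition reaches the set limit but some replicate falls short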;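 note: 0% = DMSO neutral controls and 100% = 20 µM radicicol positive controls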
MITF TRPM1 HTS: activators of MITF-driven TRPM1 promoter reporter, primary screen, cell-based, SK-MEL-5, luciferase, single point | SK-MEL-5 TRPM1-promoter luciferase, 24 h; % of positive control, neutral wells = 0 | activation, % at 12.5 µM | 300,000 tested, 0.75% active;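 active = mean activation of at least 80% with every replicate also reaching 80%; inconclusive = mean reaches 80% but some replicate falls short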;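 note: 0% = neutral control wells and 100% = parthenolide positive control wells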
N-glyco inh: increase of ERlucT glycosylation luciferase signal, primary screen, N-linked glycosylation inhibitor project, D54 ERlucT cells, luminescence, set 2; D54 ERlucT glycosylation luciferase reporter, 24 h; percent of 100 nM tunicamycin response; reporter increase, % at 12.5 µM; 360,000 tested, 0.23% active;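 active = mean luciferase reporter signal, scaled so untreated is 0 and the glycosylation-blocking control 100, at or above a set limit in every replicate; inconclusive = mean reaches the limit but not every replicate does; inactive = mean below the limit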;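 note: luciferase carries N-glycosylation sites so blocking glycosylation raises the light; 0% = median of neutral control wells and 100% = median of 100 nM tunicamycin wells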
* = called active by the depositor; ? = inconclusive; / = not tested or not shown; ! = not confirmed by another sample.

SMILES	TRPM1 prom inh	NSD2 inh	Wnt bcat act	PfHsp90 set2	MITF TRPM1 HTS	N-glyco inh
NC(=O)c1ccccc1N/C=C/C(=O)c1ccccc1	2.2	1.6	48.4*	5.4	/	-13.2
Cc1c(/C=N\NC(=O)c2c[nH]c3ccccc23)cnn1C	4.8	-1.4	21.1	-7.2	-4.4	0.0
O=C(CNC(=O)c1cccs1)c1ccc(Br)cc1	-116.1	3.0	27.1	-29.5	122.5*	-7.5
Fc1cccc(/C=N/Nc2cc(N3CCOCC3)ncn2)c1	-95.5	28.1	25.7	-44.3	98.0*	-5.8
CCN(CC)CCNC(=O)c1cc(-c2ccc(Br)s2)nc2ccccc12	-11.3	3.3	1.0	-25.3	11.7	1.9
O=C(Nc1ncc([N+](=O)[O-])s1)c1cccs1	-15.1	1.8	42.3*!	53.6	18.8	-11.0
O=c1oc2ccccc2c2c1ncn2CCN1CCOCC1	2.9	0.9	43.6*	-16.9	/	4.4
Clc1ccccc1CN1CCN(/N=C/C=C\c2ccco2)CC1	-23.6	1.8	4.1	10.8	24.6	-0.5
COc1ccc(NC(=O)c2ccc3[nH]c(C)c(C)c3c2)cc1	-79.0	25.5	15.7	31.9	88.1*	-3.5
Nc1cccc(C(=O)OCC(=O)c2ccccc2)c1	-50.8	-2.0	39.6*	29.3	57.9	2.4
CCOC(=O)N1CCC(Nc2c(NCCCN3CCN(C4CCCCC4)CC3)c(=O)c2=O)CC1	6.9	-2.4	1.7	15.1	-5.7	-0.5
COC(=O)N/N=C/c1ccc(OC(=O)/C=C/c2ccco2)cc1	/	3.8	53.4*	/	/	2.1
Cc1nn2c(N)c(-c3ccccc3)cnc2c1-c1ccc(Cl)cc1	-104.5	-1.9	16.6	-3.5	101.1*	2.1
C=CC(C)(C)c1c2occc2c(O)c2ccc(=O)oc12	/	/	-0.8	13.8	/	2.5
Cc1ccc(CNC(=O)/C=C/[C@H]2O[C@@H](n3cc(C)c(=O)[nH]c3=O)C[C@@H]2O)o1	/	/	-1.7	/	/	0.5
c1ccc(-c2noc(C34CC5CC(CC(C5)C3)C4)n2)nc1	-32.6	-1.9	/	-36.4	44.4	-1.6
Nc1ccc2oc(-c3ccc4nc[nH]c4c3)nc2c1	9.2	/	16.9	/	/	-8.2
O=C(Nc1ccc(F)cc1)Nc1ccc(N2CCOCC2)c2nonc12	-94.4	12.1	13.9	-22.7	93.9*	-1.8
Fc1ccccc1-c1nc(-c2ccc(-c3nn[nH]n3)cc2)no1	-44.4	/	39.1*	-9.7	46.8	4.3
CN(C(=O)CSc1nc2ccc([N+](=O)[O-])cc2s1)C1CCS(=O)(=O)C1 (stereo not given)	20.0	2.6	1.1	0.2	-15.7	-3.7
Cc1ccc(OC(=O)c2cccc(S(=O)(=O)N3CCCC3)c2)c(-n2nc3ccccc3n2)c1	-90.2	0.5	104.1*	-17.1	99.4*	-5.0
CC(C)NC(=O)c1cc(-c2ccc3c(c2)OCO3)on1	-53.5	-0.6	42.8*	17.3	/	-12.7
Cc1c(C(=O)Nc2ccc(S(=O)(=O)N(C)C3CCN(C)CC3)cc2)oc2c(Cl)cccc12	79.3*	2.6	-1.8	59.0	-78.5	-1.1
O=C1OCC(CO)(CO)N=C1NNc1ccc(Cl)c(Cl)c1	4.6	-0.1	-1.8	100.7*	-0.6	3.2
CC(=O)Cn1ncc(Br)c(Br)c1=O	99.3*	6.5	-8.1	-9.0	-99.2	24.6
SMILES	TRPM1 prom inh	NSD2 inh	Wnt bcat act	PfHsp90 set2	MITF TRPM1 HTS	N-glyco inh
COC(=O)C1=C(C)N(C)C(=NCC2CC2)NC1c1cccc(Cl)c1 (stereo not given)	/	4.5	-0.3	/	/	/
CCOc1ccc(C(=O)N(CC(=O)Nc2cccc(C)c2C)CC2CCCO2)cc1OC (stereo not given)	0.6	-1.4	51.5*	-8.6	0.2	0.9
Cc1ccc(NS(=O)(=O)c2ccc3c(c2)n(C)c(=O)n3C)c(C)c1	/	0.1	2.1	-10.0	/	10.2
O=C(CN1C(=O)C(=O)N(C2CCCC2)C1=O)Nc1cc(Cl)ccc1[N+](=O)[O-]	6.0	-0.3	2.9	-2.4	-7.1	1.7
Cc1cccc(NC(=O)Cn2c(=O)n(CCc3c[nH]c4ccccc34)c(=O)c3cccnc32)c1	/	/	3.0	/	/	/
COc1ccc(C(=O)N=c2sc3c(C)ccc(OC)c3n2C)cc1OC	-97.3	-2.6	?	26.5	99.0*	5.3
COc1ccc(C(=O)Nc2ccccc2C(N)=O)cc1	-83.6	0.6	/	39.0	83.0*	-0.9
C=CCCC1CN(Cc2ccc(OC)cc2)S(=O)(=O)c2c(Oc3ccc(OC)cc3)cccc2O1 (stereo not given)	/	/	-2.5	/	/	/
COCC(=O)N(Cc1ccccc1)c1ccccc1C(=O)Nc1cc(OC)ccc1OC	/	3.0	/	/	/	/
COC(=O)c1ccccc1N/C=C/C(=O)c1ccc(Br)cc1	-53.0	-1.4	15.4	26.2	55.0	0.7
Cc1nnc(Oc2ccccc2)c2ccccc12	-37.8	1.1	3.7	3.8	36.2	0.8
COC(=O)[C@]12C[C@H](CC(=O)NCC3CCCCC3)C(=O)N(Cc3ccc4c(c3)OCO4)C1=C[C@H](COCc1ccccc1)O[C@@H]2C	/	-0.9	-2.7	/	/	/
CC[C@]12c3[nH]c4cc(CCC(=O)N(C)C)ccc4c3CCN1C(=O)[C@@H](CC(=O)NCCN1CCOCC1)C[C@@H]2C(=O)N1CCN(C(=O)c2ccco2)CC1	-5.4	/	-1.5	4.6	7.6	1.9
Cc1ccc(S(=O)(=O)CCSc2n[nH]c(=O)n2-c2ccc3c(c2)OCCO3)cc1	7.4	-0.1	-3.0	9.5	/	-3.0
Cc1ccc2oc(C(=O)N(C)Cc3ccon3)c(C)c2c1	-122.2	11.9	43.6*	8.2	112.2*	-3.4
CCOC(=O)c1ccc(COC(=O)CNS(=O)(=O)c2ccccc2)cc1	-5.0	-2.6	-0.6	-0.7	9.7	-1.0
CN(C)c1ccc(-c2ccc3oc(-c4ccsc4)cc(=O)c3c2)cn1	-118.2	/	38.1*	-8.0	124.4*	-0.5
Cn1c(SCc2ccccc2Cl)nc2ccccc21	-137.0	14.5	/	-3.7	131.4*	-5.1
Cc1cc(NC(=O)c2cncc(Br)c2)ccc1NC(=O)c1cc2ccccc2o1	65.4*	0.2	-4.2	-1.4	-64.7	-10.1
COc1ccccc1C(=O)CSc1nccn1C	-32.9	4.8	4.5	3.1	33.9	2.5
CCCCN(CC)CCNC(=O)c1cc2c(-c3ccc(Cl)cc3)nn(C)c2s1	68.2*	11.1	-5.0	-18.0	-66.5	17.6
Cc1ccc(OCCOc2c(Cl)cc(Cl)cc2Cl)c([N+](=O)[O-])n1	/	-2.0	/	/	/	/
CCOC(=O)C(NC(=O)c1ccc(F)cc1)(Nc1sc2c(c1C(N)=O)CCC2)C(F)(F)F (stereo not given)	8.6	1.8	107.6*	-35.0	-9.8	5.4
CCOc1ccc(S(=O)(=O)Nc2ccc(C(=O)NNC(=O)c3ccncc3)cc2)cc1	1.8	2.0	1.5	16.4	-0.1	1.3
Oc1ccc(N=Nc2ccc3c(c2)OCCO3)c2cccnc12	64.7*	8.6	-14.7	-57.9	-64.9	-15.3
COc1cccc(N=Nc2ccc(O)c3ncccc23)c1	52.1	13.7	-5.2	102.1*	-52.0	-8.6

Source: PubChem
